Experiments:
Assay in all cases: log2 ratio of Biotin-Ahx-Ub-VS probe labelling (fragment/DMSO); higher = less target engagement (more negative = stronger competition), active = hit call of the paper (q ≤ 0.05, log2 ratio ≤ -1)
Conditions in all cases: compound concentration: 200 uM; treatment time: 3 h
USP34 = USP34 (UniProt Q70CQ2)
Procedure, shortened: (§1)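 HEK293T lysate, 495 µg per sample in Tris/CHAPS/IGEPAL buffer with protease inhibitors, was treated in triplicate with fragment at 200 µM or vehicle for 3 h and then with Biotin-Ahx-Ub-VS at 0.5 µM final for 1 h. Labelled DUBs were NeutrAvidin-enriched, digested with LysC and trypsin, and run by diaPASEF LC-MS/MS. Spectronaut label-free quantities were global-median-normalised, and values are average log2 fragment/vehicle ratios by unpaired t-test on proteins with ≥2 unique peptides.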

USP36 = molecular target: T1, USP36 (UniProt Q9P275)
T1 sequence (whole entry): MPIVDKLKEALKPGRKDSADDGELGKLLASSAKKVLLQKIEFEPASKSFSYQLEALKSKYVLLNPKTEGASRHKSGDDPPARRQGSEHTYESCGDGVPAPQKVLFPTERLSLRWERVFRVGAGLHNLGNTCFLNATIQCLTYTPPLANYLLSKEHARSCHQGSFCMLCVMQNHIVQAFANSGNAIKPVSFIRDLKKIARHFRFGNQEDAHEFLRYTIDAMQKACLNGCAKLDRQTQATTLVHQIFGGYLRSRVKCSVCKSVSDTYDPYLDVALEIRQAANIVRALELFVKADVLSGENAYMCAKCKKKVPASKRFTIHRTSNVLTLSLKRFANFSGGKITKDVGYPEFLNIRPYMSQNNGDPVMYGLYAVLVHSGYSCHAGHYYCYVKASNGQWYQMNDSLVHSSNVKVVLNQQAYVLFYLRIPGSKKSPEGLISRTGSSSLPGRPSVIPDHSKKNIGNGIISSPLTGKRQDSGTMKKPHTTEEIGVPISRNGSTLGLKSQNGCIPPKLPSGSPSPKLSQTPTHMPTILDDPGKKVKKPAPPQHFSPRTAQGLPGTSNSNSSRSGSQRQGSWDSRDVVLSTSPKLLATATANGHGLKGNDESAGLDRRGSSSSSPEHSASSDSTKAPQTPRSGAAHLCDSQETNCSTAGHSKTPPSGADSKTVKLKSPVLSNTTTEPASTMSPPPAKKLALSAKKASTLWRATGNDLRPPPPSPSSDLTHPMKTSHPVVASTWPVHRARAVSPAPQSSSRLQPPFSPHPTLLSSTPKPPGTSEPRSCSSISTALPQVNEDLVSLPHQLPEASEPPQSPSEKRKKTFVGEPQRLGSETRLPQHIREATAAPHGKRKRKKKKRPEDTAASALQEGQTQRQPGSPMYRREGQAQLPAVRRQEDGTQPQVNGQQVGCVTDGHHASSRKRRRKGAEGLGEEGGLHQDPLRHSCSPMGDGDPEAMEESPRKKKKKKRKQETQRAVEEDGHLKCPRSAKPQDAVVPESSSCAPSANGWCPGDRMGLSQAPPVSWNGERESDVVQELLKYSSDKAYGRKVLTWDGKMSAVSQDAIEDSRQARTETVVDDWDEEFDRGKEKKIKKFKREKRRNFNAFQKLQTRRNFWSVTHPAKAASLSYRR
Procedure, shortened: as §1

USP38 = molecular target: T2, USP38 (UniProt Q8NB14)
T2 sequence (whole entry): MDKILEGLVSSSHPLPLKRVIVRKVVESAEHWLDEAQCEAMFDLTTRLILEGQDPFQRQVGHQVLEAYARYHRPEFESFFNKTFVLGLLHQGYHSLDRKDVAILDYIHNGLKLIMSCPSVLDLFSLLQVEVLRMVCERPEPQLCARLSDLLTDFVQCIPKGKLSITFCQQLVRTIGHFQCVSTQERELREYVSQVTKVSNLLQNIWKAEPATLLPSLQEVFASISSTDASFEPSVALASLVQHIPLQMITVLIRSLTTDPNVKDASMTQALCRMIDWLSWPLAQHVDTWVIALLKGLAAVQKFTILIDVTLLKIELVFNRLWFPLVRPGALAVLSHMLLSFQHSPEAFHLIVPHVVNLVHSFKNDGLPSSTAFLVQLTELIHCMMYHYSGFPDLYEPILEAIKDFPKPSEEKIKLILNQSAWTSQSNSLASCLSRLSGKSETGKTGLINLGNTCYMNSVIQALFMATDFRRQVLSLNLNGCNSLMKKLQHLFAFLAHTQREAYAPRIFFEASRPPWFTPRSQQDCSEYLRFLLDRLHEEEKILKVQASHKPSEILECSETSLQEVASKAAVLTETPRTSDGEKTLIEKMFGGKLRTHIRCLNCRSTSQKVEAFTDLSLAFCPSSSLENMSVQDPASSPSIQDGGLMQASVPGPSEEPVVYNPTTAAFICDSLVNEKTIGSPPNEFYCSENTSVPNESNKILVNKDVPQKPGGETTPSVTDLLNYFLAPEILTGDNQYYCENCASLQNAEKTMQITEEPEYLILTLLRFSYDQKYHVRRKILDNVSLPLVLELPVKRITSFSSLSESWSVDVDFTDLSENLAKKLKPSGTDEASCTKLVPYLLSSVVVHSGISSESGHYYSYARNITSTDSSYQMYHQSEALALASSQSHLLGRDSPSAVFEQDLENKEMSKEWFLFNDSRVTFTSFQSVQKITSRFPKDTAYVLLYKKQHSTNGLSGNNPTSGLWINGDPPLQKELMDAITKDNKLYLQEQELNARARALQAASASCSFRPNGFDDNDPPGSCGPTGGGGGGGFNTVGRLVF
Procedure, shortened: as §1

USP39 = molecular target: T3, USP39 (UniProt Q53GS9)
T3 sequence (whole entry): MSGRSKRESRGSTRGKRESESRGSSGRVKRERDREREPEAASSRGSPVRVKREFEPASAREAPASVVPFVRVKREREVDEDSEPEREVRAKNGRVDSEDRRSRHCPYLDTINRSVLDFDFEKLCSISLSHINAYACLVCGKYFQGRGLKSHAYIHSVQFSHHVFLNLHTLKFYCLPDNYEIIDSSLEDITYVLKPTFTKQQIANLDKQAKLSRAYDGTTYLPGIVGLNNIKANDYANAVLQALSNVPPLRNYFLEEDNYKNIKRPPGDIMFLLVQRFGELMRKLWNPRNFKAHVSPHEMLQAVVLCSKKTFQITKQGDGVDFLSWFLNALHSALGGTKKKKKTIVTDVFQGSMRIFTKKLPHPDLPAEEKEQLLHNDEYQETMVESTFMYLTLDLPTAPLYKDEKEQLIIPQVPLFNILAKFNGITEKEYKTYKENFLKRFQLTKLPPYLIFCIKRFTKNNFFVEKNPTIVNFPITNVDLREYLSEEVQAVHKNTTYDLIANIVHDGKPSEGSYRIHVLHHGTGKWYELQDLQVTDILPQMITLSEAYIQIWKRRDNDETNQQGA
Procedure, shortened: as §1

USP4 = molecular target: T4, USP4 (UniProt Q13107)
T4 sequence (whole entry): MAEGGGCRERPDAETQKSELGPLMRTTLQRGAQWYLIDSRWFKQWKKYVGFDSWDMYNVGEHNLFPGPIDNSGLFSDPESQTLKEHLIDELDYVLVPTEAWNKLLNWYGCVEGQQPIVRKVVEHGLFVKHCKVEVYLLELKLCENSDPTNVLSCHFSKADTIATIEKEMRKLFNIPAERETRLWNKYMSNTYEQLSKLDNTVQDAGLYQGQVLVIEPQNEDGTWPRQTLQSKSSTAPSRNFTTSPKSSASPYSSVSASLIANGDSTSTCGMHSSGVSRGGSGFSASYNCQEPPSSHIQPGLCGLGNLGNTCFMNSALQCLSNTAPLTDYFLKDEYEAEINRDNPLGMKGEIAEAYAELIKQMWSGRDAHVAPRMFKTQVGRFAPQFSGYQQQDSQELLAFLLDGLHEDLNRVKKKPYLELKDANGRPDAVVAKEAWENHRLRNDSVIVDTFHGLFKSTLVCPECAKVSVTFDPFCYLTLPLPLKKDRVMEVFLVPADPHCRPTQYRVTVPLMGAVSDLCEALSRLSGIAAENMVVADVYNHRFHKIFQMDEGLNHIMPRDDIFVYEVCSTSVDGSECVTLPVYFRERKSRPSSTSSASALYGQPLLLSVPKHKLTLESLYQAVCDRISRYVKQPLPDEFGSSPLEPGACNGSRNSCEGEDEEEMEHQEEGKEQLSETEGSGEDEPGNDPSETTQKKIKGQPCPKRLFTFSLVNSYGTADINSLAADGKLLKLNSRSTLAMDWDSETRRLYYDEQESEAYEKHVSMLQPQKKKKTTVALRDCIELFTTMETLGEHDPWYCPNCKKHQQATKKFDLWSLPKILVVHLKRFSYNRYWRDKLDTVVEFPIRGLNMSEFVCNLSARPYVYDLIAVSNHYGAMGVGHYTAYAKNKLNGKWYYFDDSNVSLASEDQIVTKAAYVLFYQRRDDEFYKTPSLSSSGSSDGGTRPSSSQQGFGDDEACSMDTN
Procedure, shortened: as §1

Measured: log2 ratio of Biotin-Ahx-Ub-VS probe labelling

Sequence of USP34 (Q70CQ2 whole entry, the tested form may be a part): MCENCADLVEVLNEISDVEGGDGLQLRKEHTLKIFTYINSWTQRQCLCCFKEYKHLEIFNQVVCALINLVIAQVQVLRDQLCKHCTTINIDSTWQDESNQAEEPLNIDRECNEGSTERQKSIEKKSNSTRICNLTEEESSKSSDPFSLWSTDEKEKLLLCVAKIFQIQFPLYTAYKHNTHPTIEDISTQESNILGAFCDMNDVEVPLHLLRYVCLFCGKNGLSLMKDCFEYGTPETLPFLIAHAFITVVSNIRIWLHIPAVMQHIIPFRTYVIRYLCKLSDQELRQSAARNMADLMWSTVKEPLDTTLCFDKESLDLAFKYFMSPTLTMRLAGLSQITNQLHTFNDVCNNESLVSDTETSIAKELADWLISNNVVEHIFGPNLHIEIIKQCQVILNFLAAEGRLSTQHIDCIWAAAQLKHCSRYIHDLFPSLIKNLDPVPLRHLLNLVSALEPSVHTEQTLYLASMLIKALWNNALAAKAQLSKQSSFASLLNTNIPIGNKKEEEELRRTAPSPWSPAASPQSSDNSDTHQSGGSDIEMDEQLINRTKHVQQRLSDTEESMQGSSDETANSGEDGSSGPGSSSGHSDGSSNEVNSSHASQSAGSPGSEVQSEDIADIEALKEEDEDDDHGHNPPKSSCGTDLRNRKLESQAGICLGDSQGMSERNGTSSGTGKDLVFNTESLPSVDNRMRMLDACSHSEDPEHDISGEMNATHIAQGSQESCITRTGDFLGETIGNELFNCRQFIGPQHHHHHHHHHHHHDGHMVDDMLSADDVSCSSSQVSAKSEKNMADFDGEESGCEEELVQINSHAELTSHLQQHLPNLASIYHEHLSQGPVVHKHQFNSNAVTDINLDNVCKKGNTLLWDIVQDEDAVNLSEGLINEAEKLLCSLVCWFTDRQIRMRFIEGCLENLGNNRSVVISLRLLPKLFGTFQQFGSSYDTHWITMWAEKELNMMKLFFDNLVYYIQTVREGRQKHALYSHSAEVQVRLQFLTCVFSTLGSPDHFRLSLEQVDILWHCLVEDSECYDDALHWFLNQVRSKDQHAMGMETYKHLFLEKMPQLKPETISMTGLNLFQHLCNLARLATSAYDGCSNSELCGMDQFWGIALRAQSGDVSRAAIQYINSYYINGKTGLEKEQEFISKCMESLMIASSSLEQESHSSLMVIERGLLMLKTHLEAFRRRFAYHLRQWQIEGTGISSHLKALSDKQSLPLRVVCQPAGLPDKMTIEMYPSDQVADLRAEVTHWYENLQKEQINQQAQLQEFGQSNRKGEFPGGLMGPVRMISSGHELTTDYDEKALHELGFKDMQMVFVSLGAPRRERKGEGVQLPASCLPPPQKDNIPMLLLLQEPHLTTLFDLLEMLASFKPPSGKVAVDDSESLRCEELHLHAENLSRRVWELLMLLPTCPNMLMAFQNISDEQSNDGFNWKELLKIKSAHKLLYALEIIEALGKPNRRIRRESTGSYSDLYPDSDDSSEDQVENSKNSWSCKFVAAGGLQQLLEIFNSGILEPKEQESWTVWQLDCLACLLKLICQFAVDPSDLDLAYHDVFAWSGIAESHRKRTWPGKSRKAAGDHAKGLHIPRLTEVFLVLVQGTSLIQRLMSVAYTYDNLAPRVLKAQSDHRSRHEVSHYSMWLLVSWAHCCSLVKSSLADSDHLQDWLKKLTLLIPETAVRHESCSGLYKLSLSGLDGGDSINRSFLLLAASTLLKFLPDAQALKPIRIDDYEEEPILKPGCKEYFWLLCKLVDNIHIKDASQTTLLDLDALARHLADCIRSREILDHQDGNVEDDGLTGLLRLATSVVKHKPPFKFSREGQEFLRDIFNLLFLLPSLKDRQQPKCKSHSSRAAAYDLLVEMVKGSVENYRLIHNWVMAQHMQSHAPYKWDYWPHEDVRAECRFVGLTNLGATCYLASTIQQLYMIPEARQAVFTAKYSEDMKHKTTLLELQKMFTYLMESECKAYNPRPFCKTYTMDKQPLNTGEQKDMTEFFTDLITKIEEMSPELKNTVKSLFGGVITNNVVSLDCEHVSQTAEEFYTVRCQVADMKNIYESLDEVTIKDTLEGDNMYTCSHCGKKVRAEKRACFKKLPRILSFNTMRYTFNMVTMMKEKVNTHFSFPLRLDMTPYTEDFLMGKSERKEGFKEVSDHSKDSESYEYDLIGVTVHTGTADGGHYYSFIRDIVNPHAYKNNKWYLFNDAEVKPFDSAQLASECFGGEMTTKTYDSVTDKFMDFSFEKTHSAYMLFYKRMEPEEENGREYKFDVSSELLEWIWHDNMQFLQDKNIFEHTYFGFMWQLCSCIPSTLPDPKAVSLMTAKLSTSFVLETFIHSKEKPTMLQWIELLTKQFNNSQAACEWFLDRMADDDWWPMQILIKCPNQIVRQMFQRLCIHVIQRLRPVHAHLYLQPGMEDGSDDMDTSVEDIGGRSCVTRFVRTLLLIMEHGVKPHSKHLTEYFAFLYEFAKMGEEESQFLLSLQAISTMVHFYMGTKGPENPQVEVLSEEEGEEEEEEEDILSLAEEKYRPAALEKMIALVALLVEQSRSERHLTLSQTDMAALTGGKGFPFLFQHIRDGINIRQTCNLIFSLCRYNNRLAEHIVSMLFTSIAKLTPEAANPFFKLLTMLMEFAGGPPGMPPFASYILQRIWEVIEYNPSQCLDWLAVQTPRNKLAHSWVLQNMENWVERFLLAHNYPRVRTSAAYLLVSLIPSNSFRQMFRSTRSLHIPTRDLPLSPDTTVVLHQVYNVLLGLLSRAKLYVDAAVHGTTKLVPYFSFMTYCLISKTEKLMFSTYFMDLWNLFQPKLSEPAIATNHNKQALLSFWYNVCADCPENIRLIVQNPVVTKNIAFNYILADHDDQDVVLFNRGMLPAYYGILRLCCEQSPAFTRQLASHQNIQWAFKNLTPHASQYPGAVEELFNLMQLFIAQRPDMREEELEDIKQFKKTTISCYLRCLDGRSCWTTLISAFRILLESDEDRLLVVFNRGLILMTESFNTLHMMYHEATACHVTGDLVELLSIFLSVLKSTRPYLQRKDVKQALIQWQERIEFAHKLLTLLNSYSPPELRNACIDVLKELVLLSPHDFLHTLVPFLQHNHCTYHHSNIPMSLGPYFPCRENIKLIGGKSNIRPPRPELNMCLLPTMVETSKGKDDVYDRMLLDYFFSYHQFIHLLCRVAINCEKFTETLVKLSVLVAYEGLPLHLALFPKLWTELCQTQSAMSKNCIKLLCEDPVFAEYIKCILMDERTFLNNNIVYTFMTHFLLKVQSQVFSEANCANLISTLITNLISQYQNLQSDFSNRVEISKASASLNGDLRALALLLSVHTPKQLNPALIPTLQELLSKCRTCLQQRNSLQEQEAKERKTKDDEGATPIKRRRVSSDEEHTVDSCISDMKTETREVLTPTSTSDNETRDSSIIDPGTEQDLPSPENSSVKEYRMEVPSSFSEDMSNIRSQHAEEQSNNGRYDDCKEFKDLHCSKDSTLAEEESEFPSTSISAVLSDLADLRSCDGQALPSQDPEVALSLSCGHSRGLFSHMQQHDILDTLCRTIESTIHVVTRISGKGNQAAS

Cc1ccc(CN(C)C(=O)CCl)o1
inactive: USP34 -0.0329 | USP36 0.0474 | USP38 -0.0916 | USP39 0.287 | USP4 0.0471

Reference: the supplement of paper PMC11732987, “Enantioselective OTUD7B fragment discovery through chemoproteomics screening and high-throughput optimisation” (Communications Chemistry, 2025)
